The list is not random: actives were taken first. Their share in the collection is about 0.91%.
TRb SRC2 PPI: qHTS for Inhibitors of the Interaction of Thyroid Hormone Receptor and Steroid Receptor Coregulator 2. AID 1469, 2008. 280,000 tested, 0.065% active. Potency, µM (series often up to 106 µM), for the others: top-dose activity change, negative = inhibition, usual class: inhibitors. TRbeta-SRC2 peptide binding, fluorescence polarization; receptor liganded with 1 µM T3;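 also: plate controls were bound peptide for no effect and peptide without receptor for full effect; nearly all actives have a fitted effect of over 50% in size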
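A fluorescence polarization screen tested compounds at multiple concentrations against complex formation between 0.6 uM TRb ligand-binding domain and 20 nM Texas Red SRC2 peptide, with 1 uM T3 present; readout after 5 hr.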
APE1 inh: qHTS Assay for Inhibitors of the Human Apurinic/apyrimidinic Endonuclease 1 (APE1); DNA repair nuclease/redox regulator APEX1 (Homo sapiens), P27695; 350,000 tested, 0.35% active; Potency, µM (top dose mostly 65.8 µM), inactives show at the highest dose activity change, negative = inhibition, actives largely listed as inhibitors; recombinant APE1, TAMRA/BHQ-2 abasic DNA cleavage fluorescence;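 also: plate controls were vehicle for no effect and reference inhibitor for full effect; nearly all actives have a fitted effect of over 55% in size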
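Measures dequenching upon AP-site incision of a 5'-TAMRA/3'-BHQ-2 THF-containing duplex, 50 nM; human APE1 0.75 nM after 15 min room-temperature exposure to compound; kinetic three-point read at one-minute spacing.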
TR SRC2 fluor cs: Total Fluorescence Counterscreen for Inhibitors of the Interaction of Thyroid Hormone Receptor and Steroid Receptor Coregulator 2; TRb/SRC2 Texas Red total fluorescence interference; Potency, µM (series often up to 106 µM), inactives show top-dose fluorescence change, negative = quenching; 280,000 tested, 0.29% active; active = well fitted curve in either direction with a large enough effect; inconclusive = small, poorly fitted or top-dose-only effect
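Flags fluorescent or light-absorbing compounds by total fluorescence, S + 2P, at 555 nm excitation and 632 nm emission. Mixture: 20 nM Texas Red SRC2 peptide, 0.6 uM human TRb LBD, 1 uM T3, 5% DMSO; compound exposure 5 h at ambient temperature.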
RECQ1 inh: qHTS Assay for Inhibitors of RecQ-Like Dna Helicase 1 (RECQ1) | ATP-dependent DNA helicase Q1 (Homo sapiens), P46063 | RECQ1 DNA unwinding, red fluorescence kinetic read | Potency, µM (doses to about 57.3 µM), without a hit: at the top dose activity, negative = inhibition, most hits filed as inhibitors | 240,000 tested, 0.54% active;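 also: plate controls were vehicle for no effect and no enzyme for full effect; nearly all actives have a fitted effect of over 30% in size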
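50 nM RECQ1T1 preincubated 15 min with compound in Tris pH 8.0 buffer with MgCl2, DTT, Tween-20 and 2.5 ug/ml poly(dI-dC); started with 200 nM TAMRA/BHQ-2 forked duplex and 2 mM ATP. Unwinding read as fluorescence (525/598 nm), two reads 2 h apart.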
WRN inhibitor: qHTS for Inhibitors of WRN Helicase. WRN helicase unwinding, fluorescent forked duplex, kinetic. Potency, µM (doses to about 114 µM), for inactives: top-dose activity change, negative = inhibition, hits mostly inhibitors. 360,000 tested, 0.46% active; also: nearly all actives have a fitted effect of over 55% in size
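Kinetic red-fluorescence monitoring (525/598 nm) tracks WRN helicase activity after 100 nM fluorophore-quencher forked duplex and 2 mM ATP are added to 20 nM enzyme pretreated 15 min at room temperature with compound.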
BLM inh-1: qHTS Assay for Inhibitors of Bloom's syndrome helicase (BLM); 350,000 tested, 0.2% active; recombinant BLM DNA unwinding, fluorescence dequenching; Potency, µM (top dose mostly 56.1 µM), without a hit: top-dose activity change, negative = inhibition, usual class: inhibitors;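 also: plate controls were vehicle for no effect and no enzyme for full effect; nearly all actives have a fitted effect of over 35% in size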
BLM inh-2: qHTS Confirmation Assay for Inhibitors of Bloom's syndrome helicase (BLM). shares compounds with BLM inh-1. BLM DNA unwinding, fluorescence quenching, biochemical. Potency, µM, inactives show max response, negative = inhibition, usual class: inhibitors. 220 tested, 40% active. AID 2585, 2010;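 also: strand separation dequenches TAMRA so unwinding raises red fluorescence; series mostly up to about 69 µM; nearly all actives have a fitted effect of over 45% in size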
Active calls of the source: *; i = inactive; ? = inconclusive; . = not tested or not shown; [ ] = dose if it differs, or a comment. Unless noted, calls follow the shape of the dose curve; as a rule, active = well fitted curve in the direction sought with a large enough effect; inconclusive = small, poorly fitted or top-dose-only effect, or another doubt; inactive = no such curve, though single readings can be large; an effect the other way counts as inactive or inconclusive. Unless noted, % is scaled to controls: 0 for no effect and ±100 for the full control effect; potency is read from the fitted curve at half-maximal effect.

SMILES | TRb SRC2 PPI | APE1 inh | TR SRC2 fluor cs | RECQ1 inh | WRN inhibitor | BLM inh-1 | BLM inh-2
COC(=O)c1sc2ccccc2c1NC(=O)c1ccc(S(=O)(=O)N2CCCC(C)C2)cc1 (stereo unspecified) | -9.5% | -0.6% | 0.8% | 3.4% | 10.6% | -2.4% | .
CCn1ccc2cc(S(=O)(=O)N3CCC(C(=O)NCCc4ccc(SC)cc4)CC3)ccc21 | 0.1% | . | ? | . | . | -2.0% | .
O=C(CSc1nc(O)cc(=O)[nH]1)Nc1ccc2c(c1)CCC2 | ? | 16.3% | -10.2% | -12.9% | ? | 22.4µM* | 3.4%
CC(C)N(C(=O)Nc1ccc2nsnc2c1)C(C)C | 0.0% | 3.7% | -8.1% | i | ? | 5.62µM* | ?
Cc1nc(-c2ccc(C(=O)Nc3cc(S(N)(=O)=O)ccc3C)cc2)cs1 | . | 28.8% | . | . | 3.3% | 7.08µM* | 6.46µM*
Nc1ccc2nc3c(=O)n(CCc4ccccc4)c(=O)[nH]c3nc2c1 | -6.0% | -10.7% | -9.3% | -1.2% | -20.5% | -13.8% | .
CCn1c(CSc2nc3ccccc3s2)n[nH]c1=S | 4.5% | -2.3% | 0.9% | -7.1% | 1.8% | -1.3% | .
S=C(Nc1ccc2nsnc2c1)NC1CCCCC1 | -11.5% | -7.5% | -5.4% | i | ? | 12.6µM* | -10.7%
CN(C)c1ccc(-c2nc(NCc3cccnc3)c3ccccc3n2)cc1 | 3.4% | -1.6% | -3.4% | ? | . | 15.8µM* | 22.9µM*
Cc1nc2ccc3nc(NC(=O)C4COc5ccccc5O4)sc3c2s1 (stereo unspecified) | -11.3% | -7.0% | 1.2% | -15.7% | 0.5%[57.1 µM] | -4.1% | 4.5%
Cc1ccc(S(=O)(=O)CC(=O)c2ccccc2)cc1 | -8.1% | 10.8% | 0.2% | ? | -11.1% | -3.3% | .
O=C1C=C(NCCN2CCOCC2)C(=O)c2cnccc21 | 2.1% | 1.4% | -1.2% | -0.5% | . | 25.1µM* | ?
COCc1cc(=O)n2[nH]c(N)nc2n1 | -1.5% | 1.3% | 0.2% | -2.0% | -0.7% | -4.6% | .
COc1ccc(Cc2nc3ccccc3n2CC(=O)N/N=C/c2ccc(C)cc2O)cc1OC | -7.2% | -4.4% | -2.1% | 8.5% | -20.1%[11.6 µM] | 10µM* | ?
O=C(O)C(c1ccc(Cl)cc1)c1ccc(Cl)cc1 | 0.2%[201 µM] | . | -4.0%[201 µM] | . | . | . | .
CC(C)=CCOc1ccc(/C=C/C(=O)c2ccc(OCC=C(C)C)cc2OCC(=O)O)cc1 | -6.8% | 4.4% | 0.5% | i | . | 15.8µM* | ?
COc1ccc(N2CCN(c3oc(-c4ccc(COc5cccc(C)c5)o4)nc3C#N)CC2)cc1 | -5.6% | . | ? | . | . | -4.9% | .
CCSc1ccc(-c2ccco2)nn1 | -4.7% | -0.1% | -1.3% | -22.1% | -0.8% | 10µM* | ?
CC(C)CCCCCCc1ccc(OCCOCCO)cc1 | 5.9%[201 µM] | . | 1.6%[201 µM] | . | . | . | .
O=C1c2cccc3cccc(c23)C(=O)N1/N=C/c1ccc(O)cc1O | 10.3% | -9.0% | -4.3% | -9.2% | 0.0% | -7.1% | .
CCCCn1c(=O)[nH]c2nc3cc(N)ccc3nc2c1=O | 5.7% | 13.2% | 2.3% | -8.5% | 50.1µM* | 5.62µM* | ?
Cc1cccc(NC(=O)/C(=C\c2cccs2)NC(=O)c2ccccc2)c1 | ? | -0.5% | -0.1% | -15.3% | 3.7% | -1.0% | .
O=c1oc(-c2ccccc2)nc2sc3c(c12)CCC3 | 9.1% | 1.2% | -16.7% | 2.4% | -15.6%[11.6 µM] | 14.1µM* | ?
CCCCCCCC(=O)Oc1c(Br)cc(C#N)cc1Br | 3.8%[201 µM] | . | 1.6%[201 µM] | . | . | . | .
O=C(Nc1ccccc1)Oc1ccc[nH]c1=O | 5.1% | -4.3% | 1.2% | -4.7% | -0.6% | 4.47µM* | -1.6%
SMILES | TRb SRC2 PPI | APE1 inh | TR SRC2 fluor cs | RECQ1 inh | WRN inhibitor | BLM inh-1 | BLM inh-2
COc1ccc2c(c1)C(=NNC(=O)c1ccccn1)c1cc(OC)ccc1-2 | -27.0% | 11.3% | 1.2% | -4.9% | ? | 10µM* | 28.9µM*
O=C(Nc1cccc(-c2nc3cccnc3s2)c1)C1c2ccccc2Oc2ccccc21 | 4.9% | ? | 1.4% | -29.4% | -26.8%[11.6 µM] | 10µM* | 12.9µM*
O=C(CSc1nnc2scc(-c3ccccc3)n12)Nc1nsc(-c2ccccc2)n1 | -1.1% | -3.1% | -2.2% | 5.1% | ? | 20µM* | 36.3µM*
O=c1cc(-c2ccccc2)oc2cc(O)cc(O)c12 | 8.0%[201 µM] | -8.5% | -4.7%[201 µM] | -3.9% | 6.5% | -2.4% | .
CCC(=O)N1CCc2cc(S(=O)(=O)NCCC(=O)Nc3ccc(N(CC)CC)cc3C)ccc21 | -5.6% | . | -1.2% | . | . | -2.2% | .
O=C(CCc1c[nH]c2ccccc12)NC(Cc1c[nH]c2ccccc12)C(=O)O (stereo unspecified) | . | 21.2µM* | . | . | -5.2% | 31.6µM* | -7.6%
O=C1CCCC/C=C/CCCCCCCCCO1 | 6.5%[201 µM] | . | -0.2%[201 µM] | . | . | . | .
CC(C)C(C)NC(=O)CSc1nc2scc(-c3ccco3)c2c(=O)n1-c1ccccc1 (stereo unspecified) | 11.5% | -1.4% | 6.9% | i | -10.1% | -14.1% | .
O=C(N/N=C/c1ccc[nH]1)c1ccc(O)cc1 | -1.6% | -3.5% | -2.5% | i | -8.2% | -6.1% | .
COc1cc(-c2nc3ccc(N4CCN(C)CC4)cc3[nH]2)cc(OC)c1OC | -4.7% | -10.5% | -8.2% | -14.0% | -22.3% | 20µM* | ?
CN1CCN(c2cc(N3CCN(C(=O)c4ccco4)CC3)c3c4c(onc24)-c2ccccc2C3=O)CC1 | . | 16.6% | . | . | ? | -17.6% | .
CC1=NN(c2ccccc2)C(=O)/C1=C/c1c(O)n(-c2ccc(F)c(Cl)c2)[nH]c1=O | 7.3% | -5.0% | ? | -5.5% | ? | 17.8µM* | 36.3µM*
CCCCNc1cc(N2CCN(C3CCCCC3)CC2)c2noc3c2c1C(=O)c1ccccc1-3 | -3.0% | . | 2.2% | . | . | -6.0% | .
Cc1cc(C)cc(NC(=O)CCCn2c3ccccc3c(=O)c3ccccc32)c1 | 5.9% | . | 5.1% | . | . | -6.3% | .
CC1(C)CC(=O)C2=C(C1)c1c(ccc3ccccc13)NC2c1ccc(C(=O)O)cc1 (stereo unspecified) | . | 8.7% | . | . | -4.9% | -3.0% | .
O=C(O)c1ccc2nc(-c3ccccc3)sc2c1 | -5.7% | 4.1% | -1.2% | 0.7% | -22.3% | 1.3% | .

Assay outcomes (PubChem)
